# Laboratory results from PubChem BioAssay (NCI).
# Compounds without any hit were thinned out: in the full panel of roughly 83,000, 20% have a hit.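 Values shown are percent growth following 48 h exposure of cells in 96-well plates to a single concentration of compound; below 10 was considered active.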 Unmarked numbers belong to inactive results. The source made the active and inactive calls.
# Tested on: HL-60(TB) leukemia
# Assay: NCI-60 one-dose screen, 48 h (100 = growth as untreated, 0 = no growth, -100 = all killed)
# Settings: 10 µM unless noted
row,Compound,growth
1,OCCOSCCO,99.1%
2,CC(=O)O.[In],93.4%
3,O=C1NC(=O)C(c2ccccc2)O1 (stereo not given),99.5%
4,COC(=O)c1c2c(c(C)[n+]([O-])c1C)C(=O)C=C(NCc1ccccc1)C2=O,-31.4% (active)
5,COc1ccc(/C=C2/C(=O)N=C3N2NC(c2ccccc2)=CN3c2ccccc2)cc1,101%
6,CC(C)(C)c1nn(-c2ccccc2)c2c1CC1(CN2Cc2ccc(Cl)cc2)C(=O)c2ccccc2C1=O,90.8%
7,FC(F)(F)Oc1ccc2nc3nc4ccc[nH]c4cc3c2c1,73.4%
8,O=C1NC(=O)c2ncccc21,115%
9,CCOC(=O)NNc1cccc(Cl)c1,110%
10,COc1ccc(Nc2nccc(Nc3ccc4[nH]ncc4c3)n2)cc1,59.6%
11,CCOC(=O)CC1CSC(N/N=C/c2ccc(-n3cccn3)cc2)=N1 (stereo not given),94%
12,Cc1n(Cc2ccc3ccccc3n2)cc[n+]1Cc1ccc2ccccc2n1,34.2%
13,C/C(=N\Nc1ccc([N+](=O)[O-])cc1[N+](=O)[O-])c1ccc(Br)cc1,101%
14,C[C@]12CC[C@@H]3c4ccc(O)cc4CC[C@H]3[C@@H]1CC[C@@H]2NS(=O)(=O)c1ccc(C(F)(F)F)cc1,19.5%
15,Cc1ccc(-c2nc(/C=N/Nc3cc(C)nc4ccc(Cl)cc34)c(C)o2)cc1,-19.6% (active)
16,CNC1=CC(=O)c2c(C(=O)OC)c(C)[n+]([O-])c(C)c2C1=O,29%
17,COc1ccc2c(c1)cn1c3ccc(OC)cc3[nH]c(=O)c21,-53.8% (active)
18,O=C1c2ccc3c4c(ccc(c24)C(=O)N1CCCCO)C(=O)N(CCCCO)C3=O,7.09% (active)
19,Clc1ccccc1Nc1nnc(-c2ccncc2)s1,79.1%
20,C=C(C)[C@@H]1C[C@@H]2Cc3ccc(Cl)c(C)c3N1O2,3.4% (active)

row,Compound,growth
1,COc1ccc(-c2nc(SCC(=O)Nc3ccc(C(C)=O)cc3)[nH]c(=O)c2C#N)cc1,88.2%
2,COc1cc2cc(C(=O)Nc3ccccc3)c(N)nc2cc1OC,-42.1% (active)
3,N#C/C(=C\c1ccc(-c2cccc(C(F)(F)F)c2)o1)c1ccccc1,96.2%
4,Nc1c(C(=O)Nc2cccc3ncccc23)sc2nc3c(cc12)CN(Cc1ccccc1)CC3,48.6%
5,N=C(N)c1ccc(-c2cc(Cl)cc(Cl)c2)cn1,98.1%
6,O=c1ccn(C2CC(O)C(COC(c3ccccc3)(c3ccccc3)c3ccccc3)O2)c(=O)[nH]1 (stereo not given),10.1% [100 µM]
7,CC(=O)c1ccc(NC(=O)CSc2nnc(-c3cc(-c4ccc(C)cc4)nc4ccccc34)o2)cc1,80.6%
8,COc1cc2nc(N3CCCC3)nc(NCCc3ccccc3)c2cc1OC,-53.6% (active)
9,COC(=O)C1C(O)C(C)C(O)C(C)C=C(C)C2=C3C(=C(C)C(=O)c4c(O)c(c(C)c(OC(C)=O)c43)NC(=O)C(C)=C/C=C\C(C)C(O)C(C)C1O)OCO2 (stereo not given),141%
10,CC[C@]1(O)C[C@H]2CN(CCc3c([nH]c4ccccc34)C(C(=O)OC)(c3cc4c(cc3OC)N(C)[C@H]3[C@@](O)(C(=O)OC)[C@H](OC(C)=O)[C@]5(CC)[C@@H]6C[C@@H]6CN6CC[C@]43[C@@H]65)C2)C1 (stereo not given in full),-30.9% (active)
11,Cn1c2c(c3ccccc31)CCN1C[C@@H]3CCCC[C@H]3C[C@@H]21,2.52% (active)
12,N=C(N)c1ccc(OCCCCCCCCCCOc2ccc(C(=N)N)cc2)cc1,-70.1% (active)
13,CCN(Cc1ccc(Cl)c(Cl)c1)c1ccc2nc(N)nc(N)c2c1C,-79.5% (active)
14,CCN1CCCC1CNC(=O)c1ncc(-c2ccc(C(F)(F)F)cc2)c(NC2CCCCCC2)n1 (stereo not given),65.9%
15,Cn1cc(-c2nonc2-c2c[nH]c3ccc(F)cc23)c2cc(Br)ccc21,56.5%
16,C#CCOC(=O)[C@]1(C)CCC[C@]2(C)[C@H]3C[C@H]4C(C(C)C)=C[C@]3(CC[C@H]21)[C@@H]1C(=O)CCC(=O)[C@@H]14,64.7%
17,COc1cc(C2C(C#N)=C(N)Oc3cc(O)ccc32)cc(OC)c1OC (stereo not given),-26% (active)
18,CC/C=C\C[C@H](O)C/C=C1/C(=O)C=C[C@@H]1C/C=C\CCCC(=O)OCCS(=O)(=O)c1ccccc1,62.1%
19,COC(=O)c1c(NC(=O)CSc2nnnn2-c2ccc(OC)cc2)sc(C)c1C,-6.74% (active)
20,COc1cccc(-c2nnc(COc3ccc(-c4nc5ccccc5[nH]4)cc3OC)o2)c1,103%
